The campaign covered roughly 340,000 compounds. About 240 (0.071%) were called active. Roughly 5% stayed inconclusive and do not appear here. Calls come from the whole dose curve. What follows is part of a selection rich in actives, with near analogues and random picks from the rest.
Target: Snurportin-1 (Homo sapiens) + GTP-binding nuclear protein Ran (Homo sapiens) + Importin subunit beta-1 (Homo sapiens) (UniProt O95149+P62826+Q14974)
Assay: qHTS Assay for Inhibitors of RanGTP induced Rango (Ran-regulated importin-beta cargo) - Importin beta complex dissociation; note: nearly all actives have a fitted effect of over 45% in size
Settings: Biochemical FRET Rango-importin beta; series mostly up to 46.1 µM
From the text: NIH Molecular Libraries Probe Production Centers Network [MLPCN] NIH Chemical Genomics Center [NCGC] MLPCN Grant: R03 MH090808-01A1 Assay Submitter (PI): Petr Kalab NCGC Assay Overview: The small GTPase Ran regulates transport of macromolecules between the nucleus and the cytoplasm (nuclear transport) and has important functions in mitotic spindle assembly, nuclear envelope (NE) formation and nuclear pore complex (NPC) assembly. RanGTP gradient is thought to promote spindle assembly by providing a spatial clue to microtubule nucleation and Aurora A activation. Because the localized release and binding of importin alpha cargos relays this spatial clue to SAFs, inhibitors of the Rango - importin beta complex can then be used in further understanding their role in cell cycle specifically in mitosis progression. […] Activation of Aurora A has been linked to different types of cancer and a number of Aurora kinase inhibitors are being developed as potential canter therapeutics; therefore, identified inhibitors of this complex could be developed into potential anti-mitotic probes for cancer treatment. Purified recombinant proteins Rango - importin beta and RanGTP-RCC1 stock premixes were provided by the assay submitter. The assay used a fluorescence resonance energy transfer (FRET) Rango biosensor that contains the IBB of human snurportin 1 flanked by yellow fluorescent protein (EYFP) at the amino terminus and cerulean CFP10 at the carboxy terminus. […] RanGTP binding to the complex (in the presence of RCC1) releases the Rango from the complex. The flexibility of the IBB in the freed Rango allows the donor - acceptor fluorophores to interact, resulting in a high FRET signal. Inhibitors will therefore be identified based on the ability to interfere with the FRET signal increase. DMSO treated and no RanGTP-RCC1 (buffer only) wells were used as negative and positive controls respectively. FRET readings were obtained at two time points. FRET reading prior to importin beta addition (pre-read) were used flag potential compound interference; FRET reading after importin beta addition (post-read) were used to identify inhibitors.
NCGC Assay Protocol Summary: Two and a half uL/well of Rango- importin beta premix solution (0.1 uM Rango, 0.25 uM importin beta, 1x PBS, 1mM DTT, 0.02% Tween-20, 0.1% BSA final concentrations) was dispensed into 1536-well assay plates (Greiner, solid black medium-binding plates) with Aurora Discovery BioRAPTR Flying Reagent Dispenser (FRD; Beckton-Dickenson). Compound solution (23 nL) was transferred to the assay plate using Kalypsys pin tool equipped with a 1536-pin tool and incubated at room temperature for 5 min followed by a FRET pre-read using the PerkinElmer Envision plate reader. Two and a half uL/well of RanGTP-RCC1 premix solution (0.6 uM Ran, 2mM GTP, 0.2 uM RCC1, 1x PBS, 1mM DTT, 0.02% Tween-20, 0.1% BSA final concentrations) were then added and incubated at room temperature giving a final reaction volume of 5uL. After 45min FRET post-read was obtained via the Envision plate reader using the same optics and settings as the pre-read (CFP/YFP optimized dual optical module D450/D505; excitation mirror CFP 430/24 nm; and emission filters CFP 486/10 nm and YFP 530/10 nm).

Potency, inactive:
O=C(CCCCCN1C(=O)c2cccc3cccc(c23)C1=O)NCc1ccco1, CC(=O)CSc1nc(CCc2ccccc2)c(C#N)c(=O)[nH]1, COc1ccc(N)c(C)c1, CSCCC(NC(=O)COc1ccccc1)C(=O)N1CCN(c2cccc(C(F)(F)F)c2)CC1 (stereo not given), CCOC(=O)C(CO)NC(=O)C1(NC(C)=O)CCCC1 (stereo not given), O=C1/C(=C\c2ccc([N+](=O)[O-])cc2)CS(=O)(=O)C/C1=C/c1ccc([N+](=O)[O-])cc1, CCC(=O)N1CCc2cc(Br)c(S(=O)(=O)NCCN3CCCCC3CC)cc21 (stereo not given), COc1cccc2c1C(=O)c1c(O)c3c(c(O)c1C2=O)CC(O)(C(C)=NNC(=O)c1ccc(Cl)c(Cl)c1)CC3OC1CC(N)C(O)C(C)O1 (stereo not given), COC1=CC(=O)OC(C)(c2ccccc2)C1 (stereo not given), O=C(Cc1ccc(NC(=O)C2CCCN(C(=O)C3CCCCC3)C2)cc1)Nc1cccc(C(=O)N2CCCCC2)c1 (stereo not given), Cn1c(=S)sc2ccc3ccccc3c21, O=c1oc2ccccc2c(=O)c2ccccc12, O=C(CC(=O)c1cccnc1)c1ccccc1, CC(C)=CCc1ccc(O)c(=O)cc1C(C)C, COc1cc2c(cc1OC)C1C(=O)c3cc(OS(C)(=O)=O)c(OC)cc3C1N(C)C2=O (stereo not given), CC1CCCN(C(=O)Cn2c(=O)oc3cc(S(=O)(=O)N4CCCCC4C)ccc32)C1 (stereo not given), CN1CCC(N(C)C(=O)c2ccc(Cl)c(S(=O)(=O)Nc3ccc(Cl)cc3)c2)CC1, COc1ccc2c(c1)C(=O)CC(c1ccccc1)O2 (stereo not given), O=C(NCC1CCCCC1)NCC1CCCCC1, CC(C)CN1CC(C)C(=O)N(c2ccccc2)C1=S (stereo not given), O=C1CC(C(=O)O)NC(=S)N1 (stereo not given), CC1CN(Cc2ccco2)C(=S)N(c2ccccc2)C1=O (stereo not given), O=C1CC[C@@H]2CC3(C[C@@H]4CCN1[C@H]24)Nc1cc([N+](=O)[O-])ccc1NC3=NC1CCCCC1 (stereo not given in full), CCOC(=O)C1CCCN(C(=O)C2CCN(S(=O)(=O)c3ccc(Cl)c(C(F)(F)F)c3)CC2)C1 (stereo not given), Nc1ncnc2c1cnn2C1CC(O)C(CO)O1 (stereo not given), COC(=O)Cc1c(-c2[nH]c3ccccc3c2CC(=O)OC)[nH]c2ccccc12, COc1ccc(C(=O)Nc2cccc(/C=C(/CCC(=O)O)c3nc4ccccc4s3)c2)cc1, CCOC(=O)N(Cc1ccccc1)C1CC1, CCN(CC)S(=O)(=O)c1cccc(NC(=O)c2ccc(S(=O)(=O)N3CCCC3)cc2)c1, Cc1ccc(-c2csc(C(C#N)=C(O)CN3CCN(C(=O)c4ccco4)CC3)n2)cc1

From PubChem BioAssay AID540253 (National Center for Advancing Translational Sciences (NCATS), 2011)
